Screening results: PubChem, PCMD
C1s block = blocks human complement C1s protease activity; purified C1s, fluorogenic AMC substrate, pooled mixtures; mean inhibition % of two 10-compound mixtures (stronger effect = higher value), % at 5 µM (by protocol); P09871; 62,000 compounds, 0.16% hits;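 active means inhibition above 20% in each of the two 10-compound mixture wells holding the compound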
CatS inh = human cathepsin S inhibition; P25774; recombinant cathepsin S, AMC dipeptide fluorescence, pooled mixtures; inhibition, %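 (tested at 5 µM per compound within 10-compound mixtures)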; 62,000 compounds, 0.06% hits; AID 501; in the data active means inhibition above about 32%, passing the limit was not always enough
Target sequence (P25774 115-331 limits assumed): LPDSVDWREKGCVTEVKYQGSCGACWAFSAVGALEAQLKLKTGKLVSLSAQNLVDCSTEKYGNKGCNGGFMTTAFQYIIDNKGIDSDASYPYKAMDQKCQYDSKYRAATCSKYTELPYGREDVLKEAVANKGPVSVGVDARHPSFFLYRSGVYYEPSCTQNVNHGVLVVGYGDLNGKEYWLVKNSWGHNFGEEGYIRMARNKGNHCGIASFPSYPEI
CatB mixtures = inhibitors of human cathepsin B in compound mixtures | P07858 | Purified cathepsin B, AMC dipeptide fluorescence | inhibition, %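 (ten-compound pools at 5 µM per compound and 50 µM total)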 | 62,000 compounds, 0.06% hits | AID 488; in the data active means inhibition above about 22%, passing the limit was not always enough
Cathepsin G inh = cathepsin G (human) inhibition. P08311. purified enzyme, AMC-tetrapeptide fluorescence, pooled mixtures. inhibition, % at 5 µM (by protocol). 62,000 compounds, 0.2% hits. AID 581;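 active means inhibition above 20% in each of the two mixture wells holding the compound; inactive means inhibition of 20% or less in either well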
Target sequence (P08311 21-244 limits assumed): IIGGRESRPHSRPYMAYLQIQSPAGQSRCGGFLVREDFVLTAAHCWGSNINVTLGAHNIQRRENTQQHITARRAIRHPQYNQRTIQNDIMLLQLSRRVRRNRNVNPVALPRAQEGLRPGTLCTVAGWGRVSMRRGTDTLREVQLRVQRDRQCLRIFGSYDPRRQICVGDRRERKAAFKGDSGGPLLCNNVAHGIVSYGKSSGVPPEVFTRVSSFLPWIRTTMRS
CatB block = inhibitors of human cathepsin B; P07858; purified cathepsin B, fluorogenic substrate, fluorescence; inhibition, %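 (tested at 10 µM)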; 63,000 compounds, 0.1% hits; AID 453; in the data active means inhibition above about 21%
CatL inh = inhibitors of human cathepsin L; P07711; purified cathepsin L, fluorogenic substrate, fluorescence; inhibition, %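 (tested at 10 µM)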; 58,000 compounds, 0.17% hits; in the data active means inhibition above about 45%
Numbers stand for hits. Most compounds without a hit are left out; they make up all but 0.54% or so of the library.

How did COCC(C)NC(=O)c1cc(-c2ccccc2OC)on1 (configuration not stated) do in these assays?
C1s block: inactive; CatS inh: inactive; CatB mixtures: inactive; Cathepsin G inh: inactive; CatB block: inactive; CatL inh: inactive

What do the screens show for `CN(C(=O)COc1cc(=O)n(C)c2ccccc12)c1cccc(Cl)c1`?
C1s block: inactive; CatS inh: inactive; CatB mixtures: inactive; Cathepsin G inh: inactive; CatB block: inactive

Results for CSc1nc(C2CC2)cc(-c2cccs2)c1C#N ?
C1s block: inactive; CatS inh: inactive; CatB mixtures: inactive; Cathepsin G inh: inactive; CatB block: 48.1; CatL inh: inactive

How did CN(C)S(=O)(=O)c1ccc(S(=O)(=O)N(Cc2ccccn2)Cc2ccco2)cc1 do in these assays?
C1s block: inactive; CatS inh: inactive; CatB mixtures: inactive; Cathepsin G inh: inactive; CatB block: inactive; CatL inh: inactive

Results for COCCNC(=O)C(OC(=O)c1cccs1)c1ccccc1 (configuration not stated) ?
C1s block: inactive; CatS inh: inactive; CatB mixtures: inactive; Cathepsin G inh: inactive; CatB block: inactive; CatL inh: inactive

How did Cc1csc(NC(=O)c2ccco2)n1 do in these assays?
C1s block: 22; CatS inh: inactive; CatB mixtures: inactive; Cathepsin G inh: inactive; CatB block: inactive; CatL inh: inactive

How did O=S(=O)(/N=S1/CC=CCN1S(=O)(=O)c1ccccc1)c1ccccc1 (configuration not stated) do in these assays?
C1s block: inactive; CatS inh: inactive; CatB mixtures: inconclusive; Cathepsin G inh: inactive; CatB block: 35

How did CCOC(=O)CSc1nc(C2CC2)nc2ccccc12 do in these assays?
C1s block: inactive; CatS inh: inactive; CatB mixtures: inactive; Cathepsin G inh: inactive; CatB block: inactive; CatL inh: inactive

Results for O=C(O)CCCC(=O)Nc1ccccc1C(=O)O ?
C1s block: 49; CatS inh: inactive; CatB mixtures: inactive; Cathepsin G inh: inactive; CatB block: inactive; CatL inh: inactive

Results for COc1cc2[nH]c(=S)n(CC3CCCO3)c(=O)c2cc1OC (configuration not stated) ?
C1s block: inactive; CatS inh: inactive; CatB mixtures: inactive; Cathepsin G inh: inactive; CatB block: inactive; CatL inh: inactive

What do the screens show for `N#Cc1nc(N2CCCCC2)nc(N2CCOCC2)n1`?
C1s block: inactive; CatS inh: 57.9; CatB mixtures: inactive; Cathepsin G inh: inactive; CatB block: inactive; CatL inh: 57.7

Results for O=C(NCc1ccco1)C1CC(=O)N(c2ccc(O)cc2)C1 (configuration not stated) ?
C1s block: inactive; CatS inh: inactive; CatB mixtures: inactive; Cathepsin G inh: inactive; CatB block: inactive; CatL inh: inactive

Results for Cc1ccc(OCC(=O)Nc2ccc(N3CCCC3)cc2)cc1C ?
C1s block: inactive; CatS inh: inactive; CatB mixtures: inactive; Cathepsin G inh: inactive; CatB block: inactive; CatL inh: 61

Results for COc1ccc(C(=O)n2nc(-c3ccccc3)nc2N)cc1OC ?
C1s block: inactive; CatS inh: inactive; CatB mixtures: inactive; Cathepsin G inh: 43.6; CatB block: inactive

How did COc1cccc(N2C(=O)N(c3ccccc3Cl)C3CS(=O)(=O)CC32)c1 (configuration not stated) do in these assays?
C1s block: 23.0; CatS inh: inactive; CatB mixtures: inactive; Cathepsin G inh: inactive; CatB block: inactive; CatL inh: inactive

What do the screens show for `Cc1[nH]c2ccc(CNS(=O)(=O)c3ccc(S(=O)(=O)N4CCOCC4)cc3)cc2c1C`?
C1s block: inactive; CatS inh: inactive; CatB mixtures: inactive; Cathepsin G inh: inactive; CatB block: inactive; CatL inh: inactive

Results for CCn1c(SCC(=O)Nc2ccc(N(C)C)cc2)nnc1-c1cccc(C)c1 ?
C1s block: inactive; CatS inh: inactive; CatB mixtures: inactive; Cathepsin G inh: inactive; CatB block: inactive; CatL inh: inactive

What do the screens show for `CCCC(=O)Nc1ccc(C(=O)n2nnc3ccccc32)cc1`?
C1s block: 92; CatS inh: inactive; CatB mixtures: inactive; Cathepsin G inh: 81; CatB block: inactive; CatL inh: inactive

How did CCC(C(=O)O)n1nnc(-c2ccc(-c3ccc(OC)cc3)cc2)n1 (configuration not stated) do in these assays?
C1s block: inactive; CatS inh: inactive; CatB mixtures: inactive; Cathepsin G inh: inactive; CatB block: inactive; CatL inh: 65.7

What do the screens show for `CCCCN1C(=O)/C(=C2\SC(N3CCCCC3)=NC2=O)c2ccccc21`?
C1s block: 22.8; CatS inh: inactive; CatB mixtures: inactive; Cathepsin G inh: inactive; CatB block: inactive; CatL inh: inactive

Results for Cc1nc2scc(-c3cccs3)c2c(=O)o1 ?
C1s block: 29.5; CatS inh: inactive; CatB mixtures: inactive; Cathepsin G inh: 25.7; CatB block: inactive; CatL inh: inactive

What do the screens show for `O=C(c1csc2c1CCCC2)n1cccn1`?
C1s block: 52.3; CatS inh: inactive; CatB mixtures: inactive; Cathepsin G inh: 47.9; CatB block: inactive; CatL inh: inactive

How did O=C(NCCCN1CCCCCC1)c1ccc(CS(=O)(=O)Cc2ccccc2F)o1 do in these assays?
C1s block: inactive; CatS inh: inactive; CatB mixtures: inactive; Cathepsin G inh: inactive; CatB block: inactive; CatL inh: 60.3

Results for C[C@]12C=CC(=O)C=C1CC[C@H]1[C@@H]3C[C@@H](O)[C@](O)(C(=O)CO)[C@@]3(C)C[C@H](O)[C@@]12F ?
C1s block: inactive; CatS inh: inactive; CatB mixtures: inactive; Cathepsin G inh: inactive; CatL inh: 94.2

What do the screens show for `COc1ccc(S(=O)(=O)n2nc(OC(=O)c3ccccc3Br)cc2N)cc1`?
C1s block: inactive; CatS inh: inactive; CatB mixtures: inactive; Cathepsin G inh: inactive; CatB block: inactive; CatL inh: inactive

How did CCOC(=O)C1CCN(C(=O)CC(C)c2ccccc2)CC1 (configuration not stated) do in these assays?
C1s block: inactive; CatS inh: inactive; CatB mixtures: inactive; Cathepsin G inh: inactive; CatB block: inactive; CatL inh: inactive

How did CC(C)C(c1nnnn1C1CCCC1)N1CCCc2ccccc21 (configuration not stated) do in these assays?
C1s block: inactive; CatS inh: 32.5; CatB mixtures: inactive; Cathepsin G inh: inactive; CatB block: inactive; CatL inh: inactive

What do the screens show for `CCN1C(=O)c2cccc3c(S(=O)(=O)Nc4c(C)n(C)n(-c5ccccc5)c4=O)ccc1c23`?
C1s block: inactive; CatS inh: inactive; CatB mixtures: inactive; Cathepsin G inh: inactive; CatB block: inactive; CatL inh: inactive

Results for CC1(C)O[C@@H]2C[C@H]3[C@@H]4CCC5=CC(=O)C=C[C@]5(C)[C@@]4(F)[C@@H](O)C[C@]3(C)[C@]2(C(=O)CO)O1 ?
C1s block: inactive; CatS inh: inactive; CatB mixtures: inactive; Cathepsin G inh: inactive; CatB block: inactive; CatL inh: inactive

How did Cc1ccc(Cn2c(=O)n(Cc3ccco3)c(=O)c3ccccc32)cc1 do in these assays?
C1s block: inactive; CatS inh: inactive; CatB mixtures: inactive; Cathepsin G inh: inactive; CatB block: inactive; CatL inh: inactive

Results for O=C(Oc1ccc(-n2cnnn2)cc1)c1ccco1 ?
C1s block: 30.9; CatS inh: inactive; CatB mixtures: inactive; Cathepsin G inh: inactive; CatB block: inactive; CatL inh: inactive

What do the screens show for `COc1ccc(C2C(C(=O)NCc3ccccn3)c3cc(OC)c(OC)cc3C(=O)N2C)cc1` (configuration not stated)?
C1s block: inactive; CatS inh: inactive; CatB mixtures: inactive; Cathepsin G inh: inactive; CatB block: inactive; CatL inh: 59

Results for O=C(NCc1ccccc1)c1n[nH]nc1-c1ccccc1O ?
C1s block: inactive; CatS inh: inactive; CatB mixtures: inactive; Cathepsin G inh: inactive; CatB block: inactive; CatL inh: inactive
